Data as given in PubChem BioAssay (NCI).
This is part of a sample that, as a whole, favours compounds with a hit. Of some 79,000 tested, about 15% had one in any assay. The source made the active and inactive calls. No stated cut-off is given here; in the data, active means growth inhibition above about 70%; inactive means the rest.

Key:
[1] = NCI Yeast Anticancer Drug Screen. Data for the rad52 strain (AID 147);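 further: 0% = growth of vehicle-treated control cultures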; details: S. cerevisiae rad52 mutant growth inhibition, stronger effect = higher value
How it was run: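 Yeast strain carrying a DNA damage repair alteration was exposed to test compounds. Growth inhibition was measured relative to vehicle-treated controls.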

[2] = NCI Yeast Anticancer Drug Screen. Data for the wt1 strain (AID 149);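 further: 0% = growth of vehicle-treated wt1 cultures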; details: S. cerevisiae wt1 strain (SPY 50644) growth inhibition, stronger effect = higher value
How it was run: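 Using yeast strain wt1, compound-induced growth inhibition was determined against vehicle-treated cultures.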

[3] = NCI Yeast Anticancer Drug Screen. Data for the rad50EPP+ strain (AID 151);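 further: 0% = growth of vehicle-treated control cultures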; details: S. cerevisiae rad50 mutant strain, stronger effect = higher value
How it was run: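 Yeast strain carrying rad50 alteration (rad50EPP+) exposed to compounds; growth inhibition measured relative to vehicle-treated controls.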

[4] = NCI Yeast Anticancer Drug Screen. Data for the mgt1 strain (AID 153); details: S. cerevisiae mgt1 mutant growth inhibition, stronger effect = higher value
How it was run: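 Yeast mgt1 strain (DNA repair/cell-cycle alteration panel) exposed to compounds; growth inhibition measured relative to vehicle-treated controls.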

[5] = NCI Yeast Anticancer Drug Screen. Data for the rad50 strain (AID 155);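 further: 0% = growth of vehicle-only cultures of the same strain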; details: S. cerevisiae rad50 strain growth inhibition, stronger effect = higher value
How it was run: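 Relative growth inhibition (compound vs vehicle) was measured in yeast with a defined repair-gene alteration.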

[6] = NCI Yeast Anticancer Drug Screen. Data for the mec2-1 strain (AID 157); details: S. cerevisiae mec2-1 strain, stronger effect = higher value
How it was run: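 mec2-1 yeast strain, carrying an alteration in DNA damage repair or cell cycle control, was exposed to compounds; growth inhibition was measured relative to vehicle-treated controls.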

[7] = NCI Yeast Anticancer Drug Screen. Data for the rad14 strain (AID 159);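 further: 0% = growth of vehicle-treated control cultures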; details: S. cerevisiae rad14 strain growth inhibition, stronger effect = higher value
How it was run: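 Screen for anticancer potential: a yeast strain altered in DNA damage repair is grown with compound, and reduced growth is quantified against vehicle controls.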

[8] = NCI Yeast Anticancer Drug Screen. Data for the sgs1 mgt1 strain (AID 161);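 further: 0% = growth of cultures given vehicle only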; details: S. cerevisiae sgs1 mgt1 strain, stronger effect = higher value
How it was run: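 This yeast growth screen uses a strain with defined DNA-repair lesions; compound-treated growth is compared with vehicle-treated growth.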

[9] = NCI Yeast Anticancer Drug Screen. Data for the CLN2oe strain (AID 163);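 further: 0% = growth of vehicle-only control cultures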; details: S. cerevisiae CLN2oe strain, stronger effect = higher value
How it was run: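 Yeast cells carrying a defined cell-cycle control alteration were exposed to test compounds. Growth inhibition was scored against vehicle-treated control cultures.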

[10] = NCI Yeast Anticancer Drug Screen. Data for the cln2 rad14 strain (AID 165);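 further: 0% = growth equal to vehicle treated cultures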; details: S. cerevisiae cln2 rad14 strain, stronger effect = higher value
How it was run: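 Yeast carrying cln2 and rad14 alterations (cell cycle control and DNA damage repair) were exposed to compounds. Growth inhibition was measured against vehicle-treated controls.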

[11] = NCI Yeast Anticancer Drug Screen. Data for the bub3 strain (AID 167); details: S. cerevisiae bub3 mutant strain, stronger effect = higher value
How it was run: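 Screening used yeast with an engineered genetic alteration affecting cell cycle control. Compound-exposed cultures were compared with vehicle cultures, and reduced growth was taken as inhibition.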

[12] = NCI Yeast Anticancer Drug Screen. Data for the wt2 strain (AID 169);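 further: 0% = growth of vehicle-treated yeast cultures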; details: S. cerevisiae wt2 strain growth inhibition, stronger effect = higher value
How it was run: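 Yeast cells were exposed to test compounds, and growth inhibition was measured relative to vehicle-treated controls.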

[13] = NCI Yeast Anticancer Drug Screen. Data for the mlh1 strain (AID 171);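 further: 0% = growth of vehicle-treated control cultures of the same strain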; details: S. cerevisiae mlh1 strain growth inhibition, stronger effect = higher value
How it was run: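 Yeast carrying a defined genetic alteration in DNA damage repair or cell cycle control were exposed to test compounds. Growth inhibition was measured relative to vehicle-treated controls.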

[14] = NCI Yeast Anticancer Drug Screen. Data for the sgs1 strain (AID 173);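 further: 0% = growth of vehicle-only control cultures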; details: S. cerevisiae sgs1 mutant, stronger effect = higher value
How it was run: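 Yeast mutant strains carrying defined defects in DNA damage repair or cell cycle control were exposed to test compounds. Growth inhibition was scored against vehicle-treated controls.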

[15] = NCI Yeast Anticancer Drug Screen. Data for the mlh1 rad18 strain (AID 175); details: S. cerevisiae mlh1 rad18 strain growth inhibition, stronger effect = higher value
How it was run: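 Growth inhibition of the yeast strain was measured after compound exposure and expressed relative to vehicle-treated controls. The strain carries defined defects in DNA damage repair.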

[16] = NCI Yeast Anticancer Drug Screen. Data for the rad18 strain (AID 177); details: S. cerevisiae rad18 mutant growth inhibition, stronger effect = higher value
How it was run: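 Yeast carrying a defined DNA damage repair alteration were exposed to compounds. Growth inhibition was expressed relative to vehicle-treated controls.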

[17] = at 5.0 µM (retest, dose inferred, filed as 0.5)
[18] = at 50.0 µM (retest, dose inferred, filed as 5.0)

Measured: growth inhibition

O=C(CCc1ccccc1)ON1C(=S)C(c2ccccc2)(c2ccccc2)N=C1Sc1ccccc1
active: [5]; [17] 91% | [5]; [18] 96% | [6]; [18] 94% | [11]; at 50.0 µM 78.7% | [15]; [18] 86% | [15]; at 50.0 µM 88.8%
inactive: [1]; at 1.2 µM 13% | [1]; at 3.7 µM 9% | [1]; at 11.0 µM 19% | [1]; at 33.0 µM 23% | [1]; at 100.0 µM 36% | [2]; at 1.2 µM 6% | [2]; at 3.7 µM 6% | [2]; at 11.0 µM 13% | [2]; at 33.0 µM 14% | [2]; at 100.0 µM 17% | [3]; at 1.2 µM 0% | [3]; at 3.7 µM -6% | [3]; at 11.0 µM 1% | [3]; at 33.0 µM 7% | [3]; at 100.0 µM 5% | [4]; at 1.2 µM 44% | [4]; at 3.7 µM 50% | [4]; at 11.0 µM 51% | [4]; at 33.0 µM 54% | [4]; at 100.0 µM 56% | [5]; at 1.2 µM 36% | [5]; at 3.7 µM 34% | [5]; at 11.0 µM 31% | [5]; at 33.0 µM 29% | [5]; at 50.0 µM 50% | [5]; at 100.0 µM 28% | [6]; at 1.2 µM 22% | [6]; at 3.7 µM 14% | [6]; [17] 23% | [6]; at 11.0 µM 6% | [6]; at 33.0 µM 7% | [6]; at 50.0 µM 61% | [6]; at 100.0 µM 26% | [7]; at 1.2 µM 20% | [7]; at 3.7 µM 20% | [7]; at 11.0 µM 27% | [7]; at 33.0 µM 21% | [7]; at 100.0 µM 36% | [8]; [17] -22% | [8]; [18] 37% | [8]; at 50.0 µM 56.6% | [9]; at 1.2 µM 4% | [9]; at 3.7 µM -8% | [9]; at 11.0 µM -4% | [9]; at 33.0 µM 19% | [9]; at 100.0 µM 57% | [10]; [17] -2% | [10]; [18] 35% | [10]; at 50.0 µM 45.9% | [11]; at 1.2 µM 6% | [11]; at 3.7 µM -10% | [11]; [17] -1% | [11]; at 11.0 µM -5% | [11]; at 33.0 µM -7% | [11]; [18] 32% | [11]; at 100.0 µM 22% | [12]; at 1.2 µM 1% | [12]; at 3.7 µM -4% | [12]; at 11.0 µM 0% | [12]; at 33.0 µM 14% | [12]; at 100.0 µM 44% | [13]; at 1.2 µM 44% | [13]; at 3.7 µM 50% | [13]; at 11.0 µM 51% | [13]; at 33.0 µM 54% | [13]; at 100.0 µM 56% | [14]; at 1.2 µM 43% | [14]; at 3.7 µM 44% | [14]; at 11.0 µM 46% | [14]; at 33.0 µM 49% | [14]; at 100.0 µM 56% | [15]; [17] 28% | [16]; at 1.2 µM 21% | [16]; at 3.7 µM 19% | [16]; at 11.0 µM 10% | [16]; at 33.0 µM 21% | [16]; at 100.0 µM 40%
